eIF4H inh = human eIF4H binding inhibitors, primary screen, translation initiation inhibitor project, biochemical, uHTS, fluorescence polarization. inhibition, % at 35 µM. Eukaryotic translation initiation factor 4H (Homo sapiens), Q15056. eIF4H fluorescence polarization binding assay. AID 2012, 2009. actives 0.94% (n = 290,000);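 also: calls also rest on retests at 20 µM and on dose response follow-up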
PfM18AAP inh-1 = PfM18AAP inhibitors, malaria aminopeptidase, primary screen, biochemical, QFRET, recombinant enzyme. inhibition, % at 7.35 µM. AID 1822, 2009. H-Glu-NHMec fluorogenic cleavage. actives 1.2% (n = 290,000);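 active = inhibition above the campaign mean inhibition over all tested compounds plus 3 SD, cut at about 28% in these data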;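 also: 0% = plate median of test compound wells and 100% = 2 mM ZnCl2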
PABP polyA inh = PABP poly(A) RNA binding inhibitors, primary screen, biochemical, fluorescence polarization, uHTS | actives 1% (n = 290,000) | AID 2014, 2009 | inhibition, % at 35 µM | Polyadenylate-binding protein 1 (Homo sapiens), P11940;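 also: calls also rest on retests at 20 µM and on dose response follow-up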
PERK inhibitor = block of dimerizer-induced PERK translation repression, primary screen, PERK inhibitor project, CHO PERK-DD cells, SEAP luminescence, HTS | Eukaryotic translation initiation factor 2-alpha kinase 3 (Homo sapiens), Q9NZJ5 | CHO PERK-DD fusion, SEAP luminescence translation reporter | inhibition, % at 5.6 µM | actives 0.17% (n = 220,000);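 active = inhibition above the mean inhibition of all tested compounds plus 3 SD, set separately per screening campaign, cut at about 2.9% in these data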;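 also: PERK kinase domain activated by AP20187 dimerizer at 100 nM; 0% = DMSO with dimerizer and 100% = rapamycin at 8.4 µM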
eIF4E-4G inh = eIF4E–eIF4G protein interaction inhibitors, primary screen, biochemical, uHTS, TR-FRET, eIF4GI fragment. inhibition, % at 21.7 µM. TR-FRET eIF4E-eIF4GI(517-606) binding, 2 h. actives 0.37% (n = 220,000). Eukaryotic translation initiation factor 4E (Mus musculus) + Eukaryotic translation …;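 active = inhibition above about 30%, limit read from the data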;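 also: 0% = full FRET control wells and 100% = background wells lacking eIF4GI fragment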
PABP1 MLLE inh = inhibitors of PABP1 MLLE–PAM2 peptide binding, primary screen, biochemical, fluorescence polarization, FITC-PAM2, GST-MLLE. Polyadenylate-binding protein 1 (Homo sapiens), P11940. inhibition, % at 20 µM. actives 0.36% (n = 360,000). AID 588489, 2011; in the data active = inhibition above about 35%, passing the limit was not always enough;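 also: plate controls were DMSO wells with GST-MLLE for no effect and wells lacking GST-MLLE protein for full effect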
PfM18AAP inh-2 = PfM18AAP inhibitors, malaria aminopeptidase, confirmation, biochemical, QFRET, recombinant enzyme, triplicate. shares compounds with PfM18AAP inh-1. H-Glu-NHMec fluorogenic cleavage. inhibition, % at 7.35 µM. actives 28% (n = 2,400). AID 2170, 2009;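 active = mean inhibition over replicate wells above the hit cutoff set for the earlier primary screen, cut at about 29% in these data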;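 also: 0% = median of test compound wells and 100% = 2 mM ZnCl2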
CTSL1 counter = cathepsin L1 inhibitors, retest, confirmation, counter-screen for PFM18AAP inhibitor project, biochemical, QFRET, triplicate. shares compounds with PfM18AAP inh-1. purified cathepsin L1, Z-Leu-Arg-MCA fluorescence. inhibition, % at 5.96 µM. 2,400 tested, under 10 active. AID 2178, 2009;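 active = average inhibition across replicates above the hit cutoff set in the earlier primary screen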;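 also: 0% = median of test compound wells and 100% = Z-Phe-Ala-diazomethylketone 1 µM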
Target sequence (P07711 whole entry, looked up): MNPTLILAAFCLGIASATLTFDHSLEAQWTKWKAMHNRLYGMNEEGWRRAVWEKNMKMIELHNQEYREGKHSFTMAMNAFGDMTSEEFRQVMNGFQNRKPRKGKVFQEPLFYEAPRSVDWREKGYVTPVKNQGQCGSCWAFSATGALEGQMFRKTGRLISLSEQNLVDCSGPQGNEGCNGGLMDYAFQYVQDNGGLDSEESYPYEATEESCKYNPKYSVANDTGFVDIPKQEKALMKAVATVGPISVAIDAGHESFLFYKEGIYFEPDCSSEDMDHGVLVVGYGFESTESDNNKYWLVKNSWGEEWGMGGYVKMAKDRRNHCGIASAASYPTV
Starred values were filed as active, the others as inactive. Shown are actives, neighbours in structure and some others; about 2.4% of the full set was active somewhere. Unless noted, no rule for the calls is given here.

For O=C(COC(=O)c1ccccc1Nc1ccccc1)NCc1ccccc1 the results were eIF4H inh -10, PfM18AAP inh-1 12, PABP polyA inh -10, PERK inhibitor 1, eIF4E-4G inh 1 and PABP1 MLLE inh -1.
`Nc1ccccc1-c1ccccc1N` gave eIF4H inh -5, PfM18AAP inh-1 2, PABP polyA inh -4, PERK inhibitor 0, eIF4E-4G inh -1 and PABP1 MLLE inh 0.
COc1cc2nc(CSc3ncn[nH]3)[nH]c(=O)c2cc1OC was read as eIF4H inh -3, PfM18AAP inh-1 63*, PABP polyA inh -4, PERK inhibitor 1, eIF4E-4G inh -1, PABP1 MLLE inh 15, PfM18AAP inh-2 66* and CTSL1 counter -4.
For CCOC(=O)CN1C(=O)CCSc2ccc(Cl)cc21 the results were eIF4H inh -1, PfM18AAP inh-1 2, PABP polyA inh 1, PERK inhibitor 0, eIF4E-4G inh -3 and PABP1 MLLE inh -10.
CCCCn1c(O)c(/C=C2\C=Nc3ccccc32)c(=O)[nH]c1=O was read as eIF4H inh inconclusive, PfM18AAP inh-1 40*, PABP polyA inh inconclusive, PABP1 MLLE inh -103, PfM18AAP inh-2 13 and CTSL1 counter 2.
CC(=O)c1ccc(Sc2ccccc2N)c([N+](=O)[O-])c1 was read as eIF4H inh 3, PfM18AAP inh-1 -1, PABP polyA inh -2, PERK inhibitor 2, eIF4E-4G inh 0 and PABP1 MLLE inh -1.
Cc1cc(C)c(-c2cc(C(=O)Nc3c(C)n(C)n(-c4ccccc4)c3=O)[nH]n2)c(O)c1 was read as eIF4H inh -14, PfM18AAP inh-1 41*, PABP polyA inh -5, PERK inhibitor 0, eIF4E-4G inh 6, PABP1 MLLE inh -8, PfM18AAP inh-2 -17 and CTSL1 counter 4.
CC(C)(C)c1ccc(NNC(=O)C2CCC2)cc1 was read as eIF4H inh -6, PfM18AAP inh-1 40*, PABP polyA inh 14, PERK inhibitor 1, eIF4E-4G inh 2, PABP1 MLLE inh 0, PfM18AAP inh-2 -20 and CTSL1 counter 4.
Cc1c(C)n(C(=O)CSc2ncn[nH]2)c2ccccc12 was read as eIF4H inh -10, PfM18AAP inh-1 83*, PABP polyA inh 2, PERK inhibitor 1, eIF4E-4G inh 1, PABP1 MLLE inh 21, PfM18AAP inh-2 52* and CTSL1 counter 6.
Screening O=C(CSc1nn(-c2ccccc2)c(=S)s1)Nn1cnnc1 returned eIF4H inh 4, PfM18AAP inh-1 53*, PABP polyA inh -4, PERK inhibitor 0, eIF4E-4G inh -3, PABP1 MLLE inh 11, PfM18AAP inh-2 73* and CTSL1 counter 0.
Oc1ccc(-c2csc(-c3cccnc3)n2)cc1O was read as eIF4H inh -4, PfM18AAP inh-1 73*, PABP polyA inh 1, PERK inhibitor 1, eIF4E-4G inh -7, PABP1 MLLE inh 1, PfM18AAP inh-2 85* and CTSL1 counter 1.
O=C1C=CC(=O)N1CCCCCCCCCCN1C(=O)C=CC1=O was read as PABP1 MLLE inh 27.
For CN(C)c1ccc(NC(N)=S)cc1 the results were eIF4H inh -1, PfM18AAP inh-1 49*, PABP polyA inh -2, PERK inhibitor 2, eIF4E-4G inh -6, PABP1 MLLE inh -60, PfM18AAP inh-2 20 and CTSL1 counter -3.
`COc1ccc(OC)c(Nc2nc(-c3c(C)nc4ncccn34)cs2)c1` gave eIF4H inh -2, PfM18AAP inh-1 9, PABP polyA inh 20 and PABP1 MLLE inh -11.
For CC1=NNC(=O)C1CC(=O)N/N=C/c1ccc(C)o1 (centres undefined) the results were eIF4H inh -4, PfM18AAP inh-1 1, PABP polyA inh -7, PERK inhibitor 0, eIF4E-4G inh -2 and PABP1 MLLE inh -2.
For CCOc1ccccc1NC(=O)Nn1cnnc1 the results were eIF4H inh -9, PfM18AAP inh-1 60*, PABP polyA inh -9, PABP1 MLLE inh -15, PfM18AAP inh-2 44* and CTSL1 counter -11.
O=C(Cn1ccnc1)c1ccc(Cl)cc1 was read as eIF4H inh 1, PfM18AAP inh-1 0, PABP polyA inh -6 and PABP1 MLLE inh -12.
For CC(NC(=O)c1sc2cc([N+](=O)[O-])ccc2c1Cl)C(C)(C)C (centres undefined) the results were eIF4H inh 14, PfM18AAP inh-1 38*, PABP polyA inh 14, PERK inhibitor 1, eIF4E-4G inh -4, PABP1 MLLE inh 35, PfM18AAP inh-2 31* and CTSL1 counter 2.
O=S1(=O)CCN(Cc2cccc(C(F)(F)F)c2)CC1 was read as eIF4H inh -8, PfM18AAP inh-1 -2, PABP polyA inh 5, PERK inhibitor 2, eIF4E-4G inh 2 and PABP1 MLLE inh 21.
`Nc1ccc([N+](=O)[O-])cc1C(=O)NNC(=O)c1ccco1` gave eIF4H inh 3, PfM18AAP inh-1 33*, PABP polyA inh 9, PERK inhibitor 1, eIF4E-4G inh -3, PABP1 MLLE inh -11, PfM18AAP inh-2 14 and CTSL1 counter 3.
`NNc1nc2ccccc2nc1C(F)(F)F` gave eIF4H inh 11, PfM18AAP inh-1 -8, PABP polyA inh -11, PERK inhibitor 0, eIF4E-4G inh 0 and PABP1 MLLE inh -21.
`COc1ccc(NC(=O)NNC(=O)CCc2ccc(O)c(O)c2)cc1OC` gave eIF4H inh 57*, PfM18AAP inh-1 82*, PABP polyA inh 17, PABP1 MLLE inh -6, PfM18AAP inh-2 61* and CTSL1 counter -2.
`S=c1[nH]c2ccc(Cc3ccc4[nH]c(=S)[nH]c4c3)cc2[nH]1` gave eIF4H inh 13, PfM18AAP inh-1 15, PABP polyA inh 18 and PABP1 MLLE inh -11.
Screening O=C(c1cccnc1)N1CCN(c2c(Cl)cccc2[N+](=O)[O-])CC1 returned eIF4H inh -4, PfM18AAP inh-1 4, PABP polyA inh -3, PERK inhibitor -1, eIF4E-4G inh 4 and PABP1 MLLE inh -8.

Screens: PubChem BioAssay, several laboratories
